According to the supplement of paper PMC10646978:
± gives the standard deviation.

Test system: RAW-Dual (murine macrophage reporter line)
Experiment: NF-kB reporter (SEAP) activity fold change vs agonist alone; higher = enhanced NF-kB activity
Conditions: modulator concentration 10 µM; agonist: CpG ODN 1826 0.5 ug/mL
Outline: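 RAW-Dual murine macrophage reporter cells were seeded at 50 000 per well in 384-well plates and pre-incubated 1 hour at 37 °C with compound pin-transferred to 10 μM final. After 1 hour, a PRR agonist was added and cells incubated overnight. Supernatant NF-κB (SEAP, QUANTI-Blue, 620 nm absorbance) and IRF (Lucia luciferase, QUANTI-Luc, luminescence) signals were divided by the mean agonist-only control on the same plate to give fold change. Two replicate plates were averaged, with errors by propagation.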

**Q.** Which NF-kB reporter does the source give for `O=[N+]([O-])c1cc2c(cc1C=Nc1ccc(O)cc1)OCO2` here?
**A.** The NF-kB reporter was 0.842 ± 0.14.

**Q.** `CCNC(=O)CCC/C=C\C[C@@H]1[C@@H](/C=C/C(O)CCc2ccccc2)[C@@H](O)C[C@@H]1O` (some centres undefined) was tested. Which NF-kB reporter did it give?
**A.** The NF-kB reporter was 0.953 ± 0.059.

**Q.** How did the NF-kB reporter turn out when `CCCS(=O)c1ccc2nc(NC(=O)OC)[nH]c2c1` (centres undefined) was run?
**A.** Its NF-kB reporter is 1.04 ± 0.15.

**Q.** How did the NF-kB reporter turn out when `C#CCN[C@@H]1CCc2ccccc21` [Prestw-1734] was run?
**A.** The NF-kB reporter was 1.05 ± 0.06.

**Q.** `CCOC(=O)c1ccccc1NC(=O)CN(c1cc(Cl)ccc1OC)S(C)(=O)=O` was tested. Which NF-kB reporter did it give?
**A.** The NF-kB reporter was 1.02 ± 0.15.

**Q.** For `Cc1ccccc1C(=O)Nc1nc(C(C)(C)C)cs1`, which NF-kB reporter is on record?
**A.** Its NF-kB reporter is 0.519 ± 0.056.

**Q.** How did the NF-kB reporter turn out when `CC(Cc1ccc(O)c(O)c1)(NN)C(=O)O` (centres undefined) was run?
**A.** The NF-kB reporter was 0.957 ± 0.083.

**Q.** Which NF-kB reporter does the source give for `O=C(NN=Cc1ccc([N+](=O)[O-])o1)c1ccc(O)cc1` here?
**A.** The NF-kB reporter was 2.16 ± 0.17.

**Q.** How did the NF-kB reporter turn out when `O=C(CC12CC3CC(CC(C3)C1)C2)N1CCCCC1` was run?
**A.** The NF-kB reporter was 0.863 ± 0.064.

**Q.** `COC(=O)C1=CN(CC2CCCO2)C=C(C(=O)OC)C1c1ccccc1Br` (centres undefined) was tested. Which NF-kB reporter did it give?
**A.** Its NF-kB reporter is 1.08 ± 0.23.

**Q.** How did the NF-kB reporter turn out when `CCN(CC)C(=S)SSC(=S)N(CC)CC` was run?
**A.** The NF-kB reporter was 1.2 ± 0.097.

**Q.** `O=C(c1cc2cc(F)ccc2s1)N1CCc2ncncc2C1` was tested. Which NF-kB reporter did it give?
**A.** The NF-kB reporter was 1.05 ± 0.099.

**Q.** How did the NF-kB reporter turn out when `Cc1ccc(-n2ncnc2-c2ccccc2C)cc1Cl` was run?
**A.** The NF-kB reporter was 0.759 ± 0.064.

**Q.** For `COc1ccc(N(CC(=O)NCCSCc2ccccc2)S(C)(=O)=O)cc1Cl`, which NF-kB reporter is on record?
**A.** The NF-kB reporter was 0.873 ± 0.15.

**Q.** `COc1ccc(CNc2nc(N3CCC[C@H]3CO)ncc2C(=O)NCc2ncccn2)cc1Cl` was tested. Which NF-kB reporter did it give?
**A.** Its NF-kB reporter is 0.245 ± 0.011.

**Q.** Which NF-kB reporter does the source give for `O=C(Cc1ccccc1)NC(NC(=S)Nc1ccc(O)cc1)C(Cl)(Cl)Cl` (centres undefined) here?
**A.** Its NF-kB reporter is 0.88 ± 0.075.

**Q.** How did the NF-kB reporter turn out when `CC(C)Oc1ccc(C(=O)NC2CCN(c3ncnc4c3CCCC4)CC2)cn1` was run?
**A.** Its NF-kB reporter is 1.15 ± 0.086.

**Q.** For `COc1ccc(S(=O)(=O)NCc2ccnc(N3CCOCC3)n2)cc1Cl`, which NF-kB reporter is on record?
**A.** Its NF-kB reporter is 1.02 ± 0.052.

**Q.** `CC(=O)OC(OC(C)=O)c1ccc([N+](=O)[O-])cc1` was tested. Which NF-kB reporter did it give?
**A.** The NF-kB reporter was 1.16 ± 0.094.
